# Laboratory results from ChEMBL document CHEMBL3988442, “University of Dundee, Small-Polar-MMV Screening Library” (2021).
# Target: T1, Proteasome subunit beta (Trypanosoma cruzi) (UniProt O96673)
# T1 sequence (whole entry): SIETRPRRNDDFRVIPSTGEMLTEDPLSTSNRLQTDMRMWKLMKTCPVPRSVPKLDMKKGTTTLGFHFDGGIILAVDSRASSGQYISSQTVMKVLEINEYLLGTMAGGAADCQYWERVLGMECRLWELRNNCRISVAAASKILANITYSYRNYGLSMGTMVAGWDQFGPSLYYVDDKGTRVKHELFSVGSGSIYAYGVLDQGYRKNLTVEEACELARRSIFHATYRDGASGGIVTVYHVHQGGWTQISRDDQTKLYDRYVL
# Experiment: Trypanosoma cruzi proteasome chymotrypsin-like activity (TcProtChymo) assay. Note: in the data most compounds retested in dose-response had high values.
# Type: functional
# Design: scale not given: direction of the effect not stated beside the values
# Settings: 9.37 µM
row,Structure (SMILES),Percent Effect [%]
1,CCS(=O)(=O)N1C[C@H]2CCC[C@@]2(COc2ccccn2)C1,10.5
2,Cc1ccc(CNCCOc2ccc(S(C)(=O)=O)cc2)cc1,-3.68
3,Cn1nnc2cc(C(=O)N3CCCC3Cc3ccccc3)ccc21 (stereo not drawn),5.68
4,Cn1cnnc1C1CCCN(C(=O)NCCOc2ccccc2)C1 (stereo not drawn),15.9
5,Cc1ccc(-c2cccc(-c3ccn(CCN4CCCC4)n3)c2)nn1,4.31
6,c1coc(-c2nnc(CN3CCCC(CN4CCCCCC4)C3)o2)c1 (stereo not drawn),-1.25
7,OC(CN1CCN(Cc2ccc(F)cc2)CC1)C1CC1 (stereo not drawn),4.61
8,CCCNC(=O)c1ccc(NC(=O)c2cccc(OCC)c2)cc1,7.07
9,Cc1cc(CN2CCOC(CN(C)c3cccnn3)C2)no1 (stereo not drawn),6.39
10,Cc1noc(C)c1CN1CCN(C(=O)Cn2cncn2)CC1,-5.24
11,CC(C)(C)C(=O)N1CCC(c2nc(O)cc(-c3ccccn3)n2)CC1,12
12,COc1cc(CNCc2ccc(C(C)O)cc2)cc2c1OCO2 (stereo not drawn),20.8
13,c1cnc(-c2nc(CNCCn3cccn3)cs2)nc1,7.18
14,O=C(NCCNc1ccccn1)N1CCSCC1,6.67
15,O=C(CS(=O)(=O)c1ccccc1Cl)NC1CCCCNC1=O (stereo not drawn),6.93
16,N#CC1(C(=O)NCCCNc2ccc(C(F)(F)F)cn2)CCCC1,7.18
17,O=C1CCc2cc(-c3csc(CCN4CCCC4=O)n3)ccc2N1,5.41
18,CCn1c(C(=O)N2CCN(C(=O)COC)CC2)cc2ccccc21,-0.169
19,CC(O)CC(C)(C)CNC(=O)NCc1cccc(-n2ccnc2)c1 (stereo not drawn),-2.83
20,CCS(=O)(=O)NCCNC(=O)c1cc(Cl)c2c(c1)OCCCO2,8.33

row,Structure (SMILES),Percent Effect [%]
1,COc1c(CNCc2ccnc(N3CCCC3)c2)c(C)nn1C,-4.12
2,C[C@H]1C[C@@H]2CCN(C(=O)c3ccncn3)C[C@H]2O1,1.27
3,CCNC(=O)NC(=O)CSC(C)c1ccccc1F (stereo not drawn),11.3
4,CN(Cc1ccsc1)C(=O)Nc1ccc(S(C)(=O)=O)nc1,10.6
5,Cc1cc(F)ccc1OC1(C(=O)O)CCN(Cc2ccncc2)CC1,11.7
6,COc1cc(NC(=O)Cn2ccc3sc(C)cc3c2=O)cc(OC)c1,7.49
7,O=C(CCCc1nnc(-c2ccccc2)o1)N1CCN(CCO)CC1,12.2
8,CNc1cc2c(nn1)CCN(C(=O)c1ccoc1)C2,16.6
9,O=C1NC2(CCN(C(=O)c3ccccc3)CC2)CC1c1cccnc1 (stereo not drawn),2.65
10,CNC(=O)[C@H]1C[C@@H]2CN(S(=O)(=O)c3ccccc3)C[C@@H]2N1C(C)=O,8.32
11,CC(=O)NCC(=O)N1Cc2nccn2CC(Cn2cccn2)C1 (stereo not drawn),18.6
12,CCc1cnc2c(c1NCc1ccncc1)c(=O)n(C)c(=O)n2C,13.1
13,CCn1cnnc1C1CCN(C(=O)COCCc2ccccc2)CC1,6.71
14,Cc1nc(C2CCCN(C(=O)CCCn3ccnc3C)C2)no1 (stereo not drawn),-3.21
15,O=C(c1cscn1)N1C[C@H]2CCCC(OCc3cccnc3)[C@H]2C1 (stereo partly drawn),9.06
16,CSc1cccc(CNC(=O)C2CC(=O)N(CCN(C)C)C2)c1 (stereo not drawn),15.7
17,COc1ccc(-c2noc(CN3CCOCC3C)n2)cc1OC (stereo not drawn),8.83
18,OCC1CCCN1c1cc(NCCNc2ccccn2)ncn1 (stereo not drawn),20.4
19,O=C(Nc1cc(F)ccc1OCC1CCCO1)c1ccccn1 (stereo not drawn),0.242

# Organism: Homo sapiens
# Experiment: To identify inhibition of the IFN signalling (Jak-Stat) pathway via expression of an eGFP reporter gene under the control of an IFN-stimulated response element (ISRE) containing MxA promoter.
# Type: functional
# Design: scale not given: direction of the effect not stated beside the values
# Settings: 30 µM
row,Structure (SMILES),Percent Effect [%]
1,CCS(=O)(=O)N1C[C@H]2CCC[C@@]2(COc2ccccn2)C1,33
2,Cc1ccc(CNCCOc2ccc(S(C)(=O)=O)cc2)cc1,9.56
3,Cn1nnc2cc(C(=O)N3CCCC3Cc3ccccc3)ccc21 (stereo not drawn),7.53
4,Cn1cnnc1C1CCCN(C(=O)NCCOc2ccccc2)C1 (stereo not drawn),16.1
5,Cc1ccc(-c2cccc(-c3ccn(CCN4CCCC4)n3)c2)nn1,7.06
6,c1coc(-c2nnc(CN3CCCC(CN4CCCCCC4)C3)o2)c1 (stereo not drawn),4.66
7,OC(CN1CCN(Cc2ccc(F)cc2)CC1)C1CC1 (stereo not drawn),2.15
8,CCCNC(=O)c1ccc(NC(=O)c2cccc(OCC)c2)cc1,3.02
9,Cc1cc(CN2CCOC(CN(C)c3cccnn3)C2)no1 (stereo not drawn),1.91
10,Cc1noc(C)c1CN1CCN(C(=O)Cn2cncn2)CC1,-2.96
11,CC(C)(C)C(=O)N1CCC(c2nc(O)cc(-c3ccccn3)n2)CC1,11.1
12,COc1cc(CNCc2ccc(C(C)O)cc2)cc2c1OCO2 (stereo not drawn),15.6
13,c1cnc(-c2nc(CNCCn3cccn3)cs2)nc1,9.32
14,O=C(NCCNc1ccccn1)N1CCSCC1,5.29
15,O=C(CS(=O)(=O)c1ccccc1Cl)NC1CCCCNC1=O (stereo not drawn),-3.42
16,N#CC1(C(=O)NCCCNc2ccc(C(F)(F)F)cn2)CCCC1,23
17,O=C1CCc2cc(-c3csc(CCN4CCCC4=O)n3)ccc2N1,22.8
18,CCn1c(C(=O)N2CCN(C(=O)COC)CC2)cc2ccccc21,10.3
19,CC(O)CC(C)(C)CNC(=O)NCc1cccc(-n2ccnc2)c1 (stereo not drawn),18.3
20,CCS(=O)(=O)NCCNC(=O)c1cc(Cl)c2c(c1)OCCCO2,12.9

row,Structure (SMILES),Percent Effect [%]
1,COc1c(CNCc2ccnc(N3CCCC3)c2)c(C)nn1C,7.98
2,C[C@H]1C[C@@H]2CCN(C(=O)c3ccncn3)C[C@H]2O1,-2.6
3,CCNC(=O)NC(=O)CSC(C)c1ccccc1F (stereo not drawn),-1.43
4,CN(Cc1ccsc1)C(=O)Nc1ccc(S(C)(=O)=O)nc1,5.01
5,Cc1cc(F)ccc1OC1(C(=O)O)CCN(Cc2ccncc2)CC1,10
6,COc1cc(NC(=O)Cn2ccc3sc(C)cc3c2=O)cc(OC)c1,2.45
7,O=C(CCCc1nnc(-c2ccccc2)o1)N1CCN(CCO)CC1,0.191
8,CNc1cc2c(nn1)CCN(C(=O)c1ccoc1)C2,27
9,O=C1NC2(CCN(C(=O)c3ccccc3)CC2)CC1c1cccnc1 (stereo not drawn),-28.6
10,CNC(=O)[C@H]1C[C@@H]2CN(S(=O)(=O)c3ccccc3)C[C@@H]2N1C(C)=O,18.1
11,CC(=O)NCC(=O)N1Cc2nccn2CC(Cn2cccn2)C1 (stereo not drawn),3.41
12,CCc1cnc2c(c1NCc1ccncc1)c(=O)n(C)c(=O)n2C,14.7
13,CCn1cnnc1C1CCN(C(=O)COCCc2ccccc2)CC1,-1.88
14,Cc1nc(C2CCCN(C(=O)CCCn3ccnc3C)C2)no1 (stereo not drawn),22.2
15,O=C(c1cscn1)N1C[C@H]2CCCC(OCc3cccnc3)[C@H]2C1 (stereo partly drawn),-6.53
16,CSc1cccc(CNC(=O)C2CC(=O)N(CCN(C)C)C2)c1 (stereo not drawn),9.77
17,COc1ccc(-c2noc(CN3CCOCC3C)n2)cc1OC (stereo not drawn),28.9
18,OCC1CCCN1c1cc(NCCNc2ccccn2)ncn1 (stereo not drawn),22.1
19,O=C(Nc1cc(F)ccc1OCC1CCCO1)c1ccccn1 (stereo not drawn),2.47
